# PMC10726135, “HNF4α isoforms regulate the circadian balance between carbohydrate and lipid metabolism in the liver”
# Over roughly 18,000 sequences, “log2 normalized intensity” has its median near 0.36; the highest 2% begin near 7.3. The full list was thinned out, with the highest values kept by preference.
# Target: T1, HNF4alpha8 (COS-7 nuclear extract) (Homo sapiens, UniProt P41235-5 1-452)
# T1 sequence: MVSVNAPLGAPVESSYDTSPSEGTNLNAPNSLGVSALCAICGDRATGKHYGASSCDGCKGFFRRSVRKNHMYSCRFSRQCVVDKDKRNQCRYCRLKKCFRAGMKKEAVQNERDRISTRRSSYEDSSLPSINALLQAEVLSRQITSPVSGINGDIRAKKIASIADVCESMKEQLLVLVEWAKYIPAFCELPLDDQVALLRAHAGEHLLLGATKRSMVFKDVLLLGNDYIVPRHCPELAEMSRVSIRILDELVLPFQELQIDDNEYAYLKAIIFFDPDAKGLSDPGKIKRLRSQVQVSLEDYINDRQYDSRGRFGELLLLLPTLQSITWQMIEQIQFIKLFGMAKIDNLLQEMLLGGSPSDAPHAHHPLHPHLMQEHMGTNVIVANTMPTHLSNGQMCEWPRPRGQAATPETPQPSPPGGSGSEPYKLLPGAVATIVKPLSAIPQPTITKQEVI
# Experiment: protein-binding microarray; COS-7 nuclear extract on double-stranded Agilent 4x180k PBM; binding buffer, salt, pH and temperature not given in the material; high values mean tight binding
# Details: chain copies: 2; label: 3' end of strand 1 on the slide; dsDNA, one strand shown
# Summary of the method: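 Using CaPO4, COS-7 cells were transiently transfected with a human HNF4α isoform expression vector, and their nuclear extracts were applied to a custom Agilent SurePrint G3 4x180k double-stranded oligonucleotide array (~60 nt; ~44,000 test sequences in quadruplicate). Bound HNF4α was imaged at 2-µm resolution with an Agilent G2565CA scanner. Agilent software supplied the background-corrected, normalized gProcessedSignal that serves as the binding signal.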
row,Sequence,binding signal
1,AGAGGGGGTTTGTTTTTTGCCCTTTGTACCGCCTAGGGAGATTAGAGTATCGGTCGA,8.63 log2 normalized intensity
2,CCATTTTGGACTTTGACCTCCAAAATTATAGCCTAGGGAGATTAGAGTATCGGTCGA,10.9 log2 normalized intensity
3,ATTAACTAACCTTTGAACCAGATGGCCCTCGCCTAGGGAGATTAGAGTATCGGTCGA,4.3 log2 normalized intensity
4,TGGACTTTGCACTAAAAGCCATGAGAAGGTGCCTAGGGAGATTAGAGTATCGGTCGA,5.41 log2 normalized intensity
5,TCAGTTTCATTGCACTTTGCCCTCTCTTCAGCCTAGGGAGATTAGAGTATCGGTCGA,7.35 log2 normalized intensity
6,AACTATGCAGTGTCCATGGTGACCATGTGAGCCTAGGGAGATTAGAGTATCGGTCGA,1.71 log2 normalized intensity
7,CCTTTTTTGAAGGTTAAAGTCCATTTTTGAGCCTAGGGAGATTAGAGTATCGGTCGA,7.52 log2 normalized intensity
8,CCTTGCTATGGAGTGGACTTTGGCTTATGCGCCTAGGGAGATTAGAGTATCGGTCGA,7.08 log2 normalized intensity
9,CTCACCAGTGGGCCCAGAGCACAACCTTTGGCCTAGGGAGATTAGAGTATCGGTCGA,1.42 log2 normalized intensity
10,CGCATCTGAAGATAAGAGAAGTTGCTCTTTGCCTAGGGAGATTAGAGTATCGGTCGA,2.63 log2 normalized intensity
11,AGGAATTCTGATCTTTGACCTCTCCAGGGTGCCTAGGGAGATTAGAGTATCGGTCGA,7.01 log2 normalized intensity
12,GCATGACCTCAACTCTCAGTTTGGCTCTTAGCCTAGGGAGATTAGAGTATCGGTCGA,0.116 log2 normalized intensity
13,AAAAGTGACCTTTGCTCCAGTTCCCAATAAGCCTAGGGAGATTAGAGTATCGGTCGA,7.02 log2 normalized intensity
14,CAGATAATTACCTGGACTCTAGAGCCAGACGCCTAGGGAGATTAGAGTATCGGTCGA,1.75 log2 normalized intensity
15,TATTCCTTGTCCTTGACCCTTCCTCCCATTGCCTAGGGAGATTAGAGTATCGGTCGA,4.01 log2 normalized intensity
16,GACCATGTGATGTGAAGAGTGTGGACTTTCGCCTAGGGAGATTAGAGTATCGGTCGA,4.87 log2 normalized intensity
17,ACCATTAACCCTACAGTCCTGCCACATCCCGCCTAGGGAGATTAGAGTATCGGTCGA,-0.385 log2 normalized intensity
18,CCCATCGACCTTTGCTCCCGACTCTGAGGCGCCTAGGGAGATTAGAGTATCGGTCGA,5.95 log2 normalized intensity
19,TTTTCTTGGACTTTGGTCATCCTTTACTTTGCCTAGGGAGATTAGAGTATCGGTCGA,6.91 log2 normalized intensity
20,GCACATGGCATGATCCCTGACTCATAGCTCGCCTAGGGAGATTAGAGTATCGGTCGA,-0.946 log2 normalized intensity
21,AATGTGTGTTCTGCTGCCATTGGATGGAATGCCTAGGGAGATTAGAGTATCGGTCGA,1.51 log2 normalized intensity
22,TGAAGCGACCCCTCGAGGCAACCTTTGACCGCCTAGGGAGATTAGAGTATCGGTCGA,9.25 log2 normalized intensity

row,Sequence,binding signal
1,AAACTTCCACTAACTTGAGTGTGCACCCTGGCCTAGGGAGATTAGAGTATCGGTCGA,1.93 log2 normalized intensity
2,GGCCGTGAAGCCGTCCTGTCCTGGACTTTCGCCTAGGGAGATTAGAGTATCGGTCGA,4.47 log2 normalized intensity
3,TATGTTAATGGCAGAATCAAAGGTCAAAATGCCTAGGGAGATTAGAGTATCGGTCGA,5.17 log2 normalized intensity
4,TGACCTTTGCTCCAGTTCCCAATAATTTCCGCCTAGGGAGATTAGAGTATCGGTCGA,5.13 log2 normalized intensity
5,GCAACCTTTGCTCTCCCTCCTCTCTGAGCAGCCTAGGGAGATTAGAGTATCGGTCGA,2.28 log2 normalized intensity
6,TTTGGGGGTTGGTATTACAAAGCAATCTACGCCTAGGGAGATTAGAGTATCGGTCGA,0.18 log2 normalized intensity
7,CCATGCTCTTTGGCCTGGCATTTGAGACTAGCCTAGGGAGATTAGAGTATCGGTCGA,0.329 log2 normalized intensity
8,CTTTATACCTGTACGTTACTCTGTACCTCGGCCTAGGGAGATTAGAGTATCGGTCGA,1.8 log2 normalized intensity
9,CCATCCTACAGGGTATGAATTTAACCTTTGGCCTAGGGAGATTAGAGTATCGGTCGA,4.92 log2 normalized intensity
10,TGTCTCCAGAAATCAACCTTTGATCGTTTGGCCTAGGGAGATTAGAGTATCGGTCGA,6.77 log2 normalized intensity
11,ACAAAGATCATAAATGCCTCCCCCTCTTTAGCCTAGGGAGATTAGAGTATCGGTCGA,3.85 log2 normalized intensity
12,CTGGGGCCACCCTCCTCTCTGGGTCAAAGGGCCTAGGGAGATTAGAGTATCGGTCGA,5.36 log2 normalized intensity
13,GGTGAAATAGCTGAACTATTTAAGGCCTTTGCCTAGGGAGATTAGAGTATCGGTCGA,0.507 log2 normalized intensity
14,CATCTTTGAGCTGGATGACCTTTGTCCTGGGCCTAGGGAGATTAGAGTATCGGTCGA,9.19 log2 normalized intensity
15,GGTTCCAGCATGGACTTCACAGCCTGTTAGGCCTAGGGAGATTAGAGTATCGGTCGA,0.147 log2 normalized intensity
16,GCTTTTGGAAGGACTTCGAATGGTATGCTAGCCTAGGGAGATTAGAGTATCGGTCGA,-0.468 log2 normalized intensity
17,TTGTCCTTAGACAGTAACCCTTGAGCTCTGGCCTAGGGAGATTAGAGTATCGGTCGA,3.73 log2 normalized intensity
18,AGTCTGGAGGGGTGCGAAGGTCGAGGCCAGGCCTAGGGAGATTAGAGTATCGGTCGA,3.39 log2 normalized intensity
19,GGCTCTCCCGGGGCGGGGGTGACCAGATTAGCCTAGGGAGATTAGAGTATCGGTCGA,1.07 log2 normalized intensity
20,AGGTCAGGGAGTAGGTTTGATTTGTGAAAGGCCTAGGGAGATTAGAGTATCGGTCGA,1.03 log2 normalized intensity
21,ACAGGAGATCAGATGGGGTGAACTTTGGACGCCTAGGGAGATTAGAGTATCGGTCGA,9.11 log2 normalized intensity
22,GGTGTGAGAGGGCAAAGGTCACAGCATTAGGCCTAGGGAGATTAGAGTATCGGTCGA,7.08 log2 normalized intensity

row,Sequence,binding signal
1,TGATAGCCATCTGGTGGACTTTGCTCTGCTGCCTAGGGAGATTAGAGTATCGGTCGA,8.15 log2 normalized intensity
2,AGCATGGAGAAAATTCTGGACCTTCTTATCGCCTAGGGAGATTAGAGTATCGGTCGA,1.59 log2 normalized intensity
3,TGGCATCCCTGTGGTATTTGCTCTGTCATCGCCTAGGGAGATTAGAGTATCGGTCGA,1.39 log2 normalized intensity
4,AGTGAGCCAAGGTACCCTGGCTTGTAATTCGCCTAGGGAGATTAGAGTATCGGTCGA,-0.844 log2 normalized intensity
5,TCACAGTGCCTCTGCAAGTTGGCCTTACTAGCCTAGGGAGATTAGAGTATCGGTCGA,-0.0691 log2 normalized intensity
6,TCATTTCTGCTTGCAACCAAAGGAGTCCTGGCCTAGGGAGATTAGAGTATCGGTCGA,-0.447 log2 normalized intensity
7,TTAGAGAAAGGGTCAAAGGTTAAGCCATTGGCCTAGGGAGATTAGAGTATCGGTCGA,6.33 log2 normalized intensity
8,AGTCCAAAGGTCAGCCGGGGAAGGTGCAGGGCCTAGGGAGATTAGAGTATCGGTCGA,5.55 log2 normalized intensity
9,ACCTTTGTCCTCATTGAGCCCTCCCCTTGTGCCTAGGGAGATTAGAGTATCGGTCGA,4.38 log2 normalized intensity
10,ACTACATTTCCAAGACCTCTTTGCGGATAGGCCTAGGGAGATTAGAGTATCGGTCGA,-0.337 log2 normalized intensity
11,CTTTCTATCAGCTCTCCGTGGACTTTGCCCGCCTAGGGAGATTAGAGTATCGGTCGA,9.95 log2 normalized intensity
12,TTTGGACTTTGGACTTGGGACTTTCGAGTTGCCTAGGGAGATTAGAGTATCGGTCGA,8.22 log2 normalized intensity
13,TCTTTACACCATTGCAAGGATTCCAAATTTGCCTAGGGAGATTAGAGTATCGGTCGA,0.0367 log2 normalized intensity
14,ACCCCACTTTGGTTCACCGCTCACTGCTCCGCCTAGGGAGATTAGAGTATCGGTCGA,-0.611 log2 normalized intensity
15,GCCTGTCACCCAACCTCACCTAACCACATTGCCTAGGGAGATTAGAGTATCGGTCGA,1.21 log2 normalized intensity
16,AAGAGCTGAGGAAGTGCTGACCTTTGGTCTGCCTAGGGAGATTAGAGTATCGGTCGA,7.88 log2 normalized intensity
17,TTCAGAAGACTTCCTGGCCTCTCTGCAAATGCCTAGGGAGATTAGAGTATCGGTCGA,-0.39 log2 normalized intensity
18,TTGGACTTTGGTCATCCTTTACTTTCCCAAGCCTAGGGAGATTAGAGTATCGGTCGA,6.14 log2 normalized intensity
19,TCAGATAGCTTTAGCCGGACTTTGTCCTTTGCCTAGGGAGATTAGAGTATCGGTCGA,8.54 log2 normalized intensity
20,TGACTTTCTTCCTATGGGATCAAAGTGCGAGCCTAGGGAGATTAGAGTATCGGTCGA,5.69 log2 normalized intensity
21,TGAAAGTTCTCTGGGCTTTTTGATCTTGTCGCCTAGGGAGATTAGAGTATCGGTCGA,1.25 log2 normalized intensity
22,CTCAACCTCCCCCTGGGGACAGGTGTTAATGCCTAGGGAGATTAGAGTATCGGTCGA,2.27 log2 normalized intensity

row,Sequence,binding signal
1,CGCCCCCAACGGGCCACGCCCTGCACCCTAGCCTAGGGAGATTAGAGTATCGGTCGA,4.07 log2 normalized intensity
2,GGTTCTTCCACGACTCCCCCGCTCACCCCTGCCTAGGGAGATTAGAGTATCGGTCGA,5.08 log2 normalized intensity
3,TGGGCCCACAGATGATCAAAGGTCAGTCTTGCCTAGGGAGATTAGAGTATCGGTCGA,7.25 log2 normalized intensity
4,GACCTTTATATGTCCACCTTATCTAATGCCGCCTAGGGAGATTAGAGTATCGGTCGA,2.22 log2 normalized intensity
5,GGGCAGGGTCAGAACCTGCCCATGACCTTTGCCTAGGGAGATTAGAGTATCGGTCGA,6.45 log2 normalized intensity
6,TGACTACCAGGTTCTGTACTTTGGAACCTGGCCTAGGGAGATTAGAGTATCGGTCGA,7.01 log2 normalized intensity
7,TCTGGTGCCAAGGAGCCTCTGCAACCTTTGGCCTAGGGAGATTAGAGTATCGGTCGA,3.43 log2 normalized intensity
8,TAAGGAGCTGAGTCATAGTGGACTTTGCCTGCCTAGGGAGATTAGAGTATCGGTCGA,7.86 log2 normalized intensity
9,AGTTTGCCACGGTCAGCAATGTGGACTTTGGCCTAGGGAGATTAGAGTATCGGTCGA,6.83 log2 normalized intensity
10,CAAGAGTGACCTTTGCTCCAGTTCCCAATAGCCTAGGGAGATTAGAGTATCGGTCGA,6.59 log2 normalized intensity
11,GCGGCATTCCTGTCAAAATCTGATCTTTCCGCCTAGGGAGATTAGAGTATCGGTCGA,1.47 log2 normalized intensity
12,TTTATAATCCTAGCTTGGTTTTTCTGGGACGCCTAGGGAGATTAGAGTATCGGTCGA,0.942 log2 normalized intensity
13,TCTTAACATCAGAAGTTGGACTTTGTACATGCCTAGGGAGATTAGAGTATCGGTCGA,9.76 log2 normalized intensity
14,ATGTGGTATTAACATGTAAATATGACCTTTGCCTAGGGAGATTAGAGTATCGGTCGA,8.01 log2 normalized intensity
15,GAGTCCAAACTGGGACCTGTGACACTCTGCGCCTAGGGAGATTAGAGTATCGGTCGA,0.644 log2 normalized intensity
16,AGATCAGATGGGGTGAACTTTGGACCACATGCCTAGGGAGATTAGAGTATCGGTCGA,8.04 log2 normalized intensity
17,GCAAGGAATTCAACCCTTGTCACTTTCCCTGCCTAGGGAGATTAGAGTATCGGTCGA,1.82 log2 normalized intensity
18,CTCTTTAGGCTGGACTCTGACCCATTCCTTGCCTAGGGAGATTAGAGTATCGGTCGA,5.82 log2 normalized intensity
19,TTTTTGGCCTTTACCCCTTGAGTTTGAACTGCCTAGGGAGATTAGAGTATCGGTCGA,4.12 log2 normalized intensity
